From PMC5540273 (PLoS ONE, 2017)

Key:
Conditions in all cases: concentration: 1 μM, replicates: in singlicate; n = 1
PHKG1 = system: PHKG1
PHKG2 = system: PHKG2
PIK3C2B = system: PIK3C2B
PIK3C2G = system: PIK3C2G
PIK3CA = system: PIK3CA
PIK3CB = system: PIK3CB
PIK3CD = system: PIK3CD
PIK3CG = system: PIK3CG
PIK4CB = system: T1, PIK4CB
T1 construct: gene PI4KB

PIKFYVE = system: PIKFYVE
PIM1 = system: PIM1
PIM2 = system: PIM2
PIM3 = system: PIM3
PIP5K1A = system: PIP5K1A
PIP5K1C = system: PIP5K1C
PIP5K2B = system: PIP5K2B
PIP5K2C = system: T2, PIP5K2C
T2 construct: gene PIP4K2C

PKAC-alpha = system: T3, PKAC-alpha
T3 construct: gene PRKACA

PKAC-beta = system: T4, PKAC-beta
T4 construct: gene PRKACB

PKMYT1 = system: PKMYT1
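Also: KINOMEscan kinase panel screen.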

Question: For `COc1cccc(-c2cc(-c3c[nH]nc3-c3ccccn3)ccn2)c1` [GW680338], which “%Inh” value (PHKG1) is on record?
Answer: 2%

Question: What about the “%Inh” value (PHKG2) of the same compound?
Answer: 10%

Question: And the “%Inh” value (PIK3C2B)?
Answer: 7%

Question: What about the “%Inh” value (PIK3C2G) of the same compound?
Answer: 11%

Question: And the “%Inh” value (PIK3CA)?
Answer: 4%

Question: And the “%Inh” value (PIK3CB)?
Answer: 3%

Question: What about the “%Inh” value (PIK3CD) of the same compound?
Answer: 0%

Question: What about the “%Inh” value (PIK3CG) of the same compound?
Answer: 9%

Question: And the “%Inh” value (PIK4CB)?
Answer: 0%

Question: What about the “%Inh” value (PIKFYVE) of the same compound?
Answer: 0%

Question: What about the “%Inh” value (PIM1) of the same compound?
Answer: 0%

Question: And the “%Inh” value (PIM2)?
Answer: 0%

Question: What about the “%Inh” value (PIM3) of the same compound?
Answer: 0%

Question: And the “%Inh” value (PIP5K1A)?
Answer: 19%

Question: What about the “%Inh” value (PIP5K1C) of the same compound?
Answer: 69%

Question: What about the “%Inh” value (PIP5K2B) of the same compound?
Answer: 21%

Question: What about the “%Inh” value (PIP5K2C) of the same compound?
Answer: 55%

Question: And the “%Inh” value (PKAC-alpha)?
Answer: 0%

Question: And the “%Inh” value (PKAC-beta)?
Answer: 0%

Question: What about the “%Inh” value (PKMYT1) of the same compound?
Answer: 0%

Question: What does the source list for `COc1ccc(Nc2nccc(-c3cccc(NC(=O)c4cc5cc(F)ccc5[nH]4)c3)n2)cc1` [GSK1229782]?
Answer: %Inh (PHKG1): 19%; %Inh (PHKG2): 0%; %Inh (PIK3C2B): 0%; %Inh (PIK3C2G): 0%; %Inh (PIK3CA): 0%; %Inh (PIK3CB): 0%; %Inh (PIK3CD): 0%; %Inh (PIK3CG): 2%; %Inh (PIK4CB): 0%; %Inh (PIKFYVE): 6%; %Inh (PIM1): 36%; %Inh (PIM2): 0%; %Inh (PIM3): 30%; %Inh (PIP5K1A): 0%; %Inh (PIP5K1C): 15%; %Inh (PIP5K2B): 12%; %Inh (PIP5K2C): 81%; %Inh (PKAC-alpha): 15%; %Inh (PKAC-beta): 21%; %Inh (PKMYT1): 6%

Question: Which results are given for `COc1cc2ncnc(Nc3ccc4nc(-c5ccccc5)[nH]c4c3)c2cc1OC.Cl` [GW282450]?
Answer: %Inh (PHKG1): 0%; %Inh (PHKG2): 6%; %Inh (PIK3C2B): 0%; %Inh (PIK3C2G): 0%; %Inh (PIK3CA): 0%; %Inh (PIK3CB): 0%; %Inh (PIK3CD): 0%; %Inh (PIK3CG): 0%; %Inh (PIK4CB): 0%; %Inh (PIKFYVE): 0%; %Inh (PIM1): 0%; %Inh (PIM2): 0%; %Inh (PIM3): 0%; %Inh (PIP5K1A): 6%; %Inh (PIP5K1C): 54%; %Inh (PIP5K2B): 3%; %Inh (PIP5K2C): 11%; %Inh (PKAC-alpha): 6%; %Inh (PKAC-beta): 0%; %Inh (PKMYT1): 10%

Question: How did the “%Inh” value (PHKG1) turn out when `NC(=O)c1nnc2ccccc2c1N` was run?
Answer: 0%

Question: What about the “%Inh” value (PHKG2) of the same compound?
Answer: 10%

Question: And the “%Inh” value (PIK3C2B)?
Answer: 40%

Question: What about the “%Inh” value (PIK3C2G) of the same compound?
Answer: 14%

Question: And the “%Inh” value (PIK3CA)?
Answer: 40%

Question: What about the “%Inh” value (PIK3CB) of the same compound?
Answer: 0%

Question: And the “%Inh” value (PIK3CD)?
Answer: 39%

Question: What about the “%Inh” value (PIK3CG) of the same compound?
Answer: 44%

Question: What about the “%Inh” value (PIK4CB) of the same compound?
Answer: 1%

Question: And the “%Inh” value (PIKFYVE)?
Answer: 4%

Question: What about the “%Inh” value (PIM1) of the same compound?
Answer: 1%

Question: What about the “%Inh” value (PIM2) of the same compound?
Answer: 0%

Question: What about the “%Inh” value (PIM3) of the same compound?
Answer: 0%

Question: What about the “%Inh” value (PIP5K1A) of the same compound?
Answer: 0%

Question: And the “%Inh” value (PIP5K1C)?
Answer: 38%

Question: What about the “%Inh” value (PIP5K2B) of the same compound?
Answer: 0%

Question: And the “%Inh” value (PIP5K2C)?
Answer: 13%

Question: And the “%Inh” value (PKAC-alpha)?
Answer: 13%

Question: And the “%Inh” value (PKAC-beta)?
Answer: 16%

Question: And the “%Inh” value (PKMYT1)?
Answer: 15%

Question: `Cc1cc(N2Cc3ccccc3C2)nc(Nc2ccc(S(=O)(=O)N3CCOCC3)cc2)n1.Cl` [GSK1669917] was tested. Which “%Inh” value (PHKG1) did it give?
Answer: 14%

Question: And the “%Inh” value (PHKG2)?
Answer: 0%

Question: And the “%Inh” value (PIK3C2B)?
Answer: 0%

Question: What about the “%Inh” value (PIK3C2G) of the same compound?
Answer: 0%

Question: And the “%Inh” value (PIK3CA)?
Answer: 0%

Question: And the “%Inh” value (PIK3CB)?
Answer: 0%

Question: And the “%Inh” value (PIK3CD)?
Answer: 0%

Question: What about the “%Inh” value (PIK3CG) of the same compound?
Answer: 48%

Question: And the “%Inh” value (PIK4CB)?
Answer: 100%

Question: And the “%Inh” value (PIKFYVE)?
Answer: 0%

Question: What about the “%Inh” value (PIM1) of the same compound?
Answer: 14%

Question: What about the “%Inh” value (PIM2) of the same compound?
Answer: 0%

Question: And the “%Inh” value (PIM3)?
Answer: 0%

Question: And the “%Inh” value (PIP5K1A)?
Answer: 0%

Question: What about the “%Inh” value (PIP5K1C) of the same compound?
Answer: 75%

Question: And the “%Inh” value (PIP5K2B)?
Answer: 10%

Question: What about the “%Inh” value (PIP5K2C) of the same compound?
Answer: 0%

Question: What about the “%Inh” value (PKAC-alpha) of the same compound?
Answer: 0%

Question: What about the “%Inh” value (PKAC-beta) of the same compound?
Answer: 0%

Question: And the “%Inh” value (PKMYT1)?
Answer: 21%

Question: What does the source list for `Cn1cncc1-c1ccc2ncnc(Nc3ccc(OCc4ccccc4)cc3)c2c1` [GW320571]?
Answer: %Inh (PHKG1): 5%; %Inh (PHKG2): 1%; %Inh (PIK3C2B): 61%; %Inh (PIK3C2G): 57%; %Inh (PIK3CA): 0%; %Inh (PIK3CB): 0%; %Inh (PIK3CD): 7%; %Inh (PIK3CG): 6%; %Inh (PIK4CB): 0%; %Inh (PIKFYVE): 0%; %Inh (PIM1): 0%; %Inh (PIM2): 2%; %Inh (PIM3): 0%; %Inh (PIP5K1A): 0%; %Inh (PIP5K1C): 16%; %Inh (PIP5K2B): 17%; %Inh (PIP5K2C): 76%; %Inh (PKAC-alpha): 0%; %Inh (PKAC-beta): 8%; %Inh (PKMYT1): 8%

Question: What does the source list for `Cc1cccc(-c2nc(Nc3cccc(C(N)=O)c3)c3ccccc3n2)n1` [GW876019]?
Answer: %Inh (PHKG1): 0%; %Inh (PHKG2): 8%; %Inh (PIK3C2B): 0%; %Inh (PIK3C2G): 44%; %Inh (PIK3CA): 0%; %Inh (PIK3CB): 0%; %Inh (PIK3CD): 48%; %Inh (PIK3CG): 0%; %Inh (PIK4CB): 0%; %Inh (PIKFYVE): 16%; %Inh (PIM1): 3%; %Inh (PIM2): 9%; %Inh (PIM3): 4%; %Inh (PIP5K1A): 12%; %Inh (PIP5K1C): 50%; %Inh (PIP5K2B): 0%; %Inh (PIP5K2C): 50%; %Inh (PKAC-alpha): 0%; %Inh (PKAC-beta): 36%; %Inh (PKMYT1): 32%

Question: What does the source list for `Cc1cccc(-c2nc(C)cc(Nc3ccncc3)n2)n1` [GSK257997]?
Answer: %Inh (PHKG1): 0%; %Inh (PHKG2): 7%; %Inh (PIK3C2B): 0%; %Inh (PIK3C2G): 0%; %Inh (PIK3CA): 3%; %Inh (PIK3CB): 0%; %Inh (PIK3CD): 0%; %Inh (PIK3CG): 5%; %Inh (PIK4CB): 0%; %Inh (PIKFYVE): 27%; %Inh (PIM1): 19%; %Inh (PIM2): 0%; %Inh (PIM3): 37%; %Inh (PIP5K1A): 0%; %Inh (PIP5K1C): 39%; %Inh (PIP5K2B): 7%; %Inh (PIP5K2C): 0%; %Inh (PKAC-alpha): 3%; %Inh (PKAC-beta): 17%; %Inh (PKMYT1): 12%

Question: With `O=C(Nc1ccc2c(c1)OCO2)NC1CCN(c2ccnc(Nc3ccc(F)cc3)n2)C1` (centres unmarked) [GSK1379724] as the compound, how does the “%Inh” value (PHKG1) read?
Answer: 0%

Question: What about the “%Inh” value (PHKG2) of the same compound?
Answer: 0%

Question: What about the “%Inh” value (PIK3C2B) of the same compound?
Answer: 0%

Question: And the “%Inh” value (PIK3C2G)?
Answer: 0%

Question: And the “%Inh” value (PIK3CA)?
Answer: 0%

Question: What about the “%Inh” value (PIK3CB) of the same compound?
Answer: 0%

Question: And the “%Inh” value (PIK3CD)?
Answer: 10%

Question: And the “%Inh” value (PIK3CG)?
Answer: 0%

Question: What about the “%Inh” value (PIK4CB) of the same compound?
Answer: 39%

Question: What about the “%Inh” value (PIKFYVE) of the same compound?
Answer: 0%

Question: And the “%Inh” value (PIM1)?
Answer: 0%

Question: And the “%Inh” value (PIM2)?
Answer: 0%

Question: What about the “%Inh” value (PIM3) of the same compound?
Answer: 0%

Question: What about the “%Inh” value (PIP5K1A) of the same compound?
Answer: 34%

Question: And the “%Inh” value (PIP5K1C)?
Answer: 32%

Question: And the “%Inh” value (PIP5K2B)?
Answer: 13%

Question: What about the “%Inh” value (PIP5K2C) of the same compound?
Answer: 23%

Question: What about the “%Inh” value (PKAC-alpha) of the same compound?
Answer: 0%

Question: And the “%Inh” value (PKAC-beta)?
Answer: 0%

Question: And the “%Inh” value (PKMYT1)?
Answer: 15%

Question: Which results are given for `COc1cc(Nc2nccc(N3CCC(NC(=O)Nc4cc(C)ccc4C)C3)n2)cc(OC)c1OC` (centres unmarked) [GSK1379762]?
Answer: %Inh (PHKG1): 3%; %Inh (PHKG2): 0%; %Inh (PIK3C2B): 0%; %Inh (PIK3C2G): 0%; %Inh (PIK3CA): 0%; %Inh (PIK3CB): 0%; %Inh (PIK3CD): 39%; %Inh (PIK3CG): 0%; %Inh (PIK4CB): 15%; %Inh (PIKFYVE): 0%; %Inh (PIM1): 0%; %Inh (PIM2): 0%; %Inh (PIM3): 0%; %Inh (PIP5K1A): 0%; %Inh (PIP5K1C): 21%; %Inh (PIP5K2B): 16%; %Inh (PIP5K2C): 70%; %Inh (PKAC-alpha): 5%; %Inh (PKAC-beta): 0%; %Inh (PKMYT1): 0%
